This is an account of results in PubChem BioAssay (NCATS).

Inconclusive results are not listed. A call without a number means that no potency is given here. Active and inactive are the calls of the source. Calls come from the whole dose curve; as a rule, active = well fitted cell-killing curve with a large enough effect in the repeat runs; inconclusive = weak or mixed curves, or effect the other way; inactive = flat fitted curve, though single readings scatter.

The nature of this test: qHTS assay for small molecule antagonists of the retinoid-related orphan receptor gamma (ROR-gamma) signaling pathway - cell viability counter screen (AID 720652).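 Note: compound exposure lasted 16 hr before ATP read.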 The settings on record: RORgamma reporter cell line viability counter screen; series mostly up to 92.2 µM. An excerpt: National Center for Advancing Translational Sciences [NCATS]
NIH Chemical Genomics Center [NCGC]
National Institutes of Environmental Health Sciences [NIEHS]
National Toxicology Program [NTP]
Nuclear steroid hormone receptors are involved in many biological processes including inflammatory responses, cell proliferation, and apoptosis. Environmental factors or compounds disrupting these nuclear receptor pathways and gene expression may promote susceptibility to immunotoxicants and autoimmune diseases. One important group of these expression factors are the retinoid-related orphan receptors. To assess compounds that may interfere with the retinoid-related orphan receptor gamma (ROR-gamma) transcription factor, a cell-based luciferase assay was used.
The CHO cell-based assay utilizes a TET-inducible ROR expression factor and ROR response element-LUC reporter gene. Reporter activity was induced using doxycycline and measured after 16hr incubation. Luminescence was read using Viewlux (PerkinElmer), where a decrease in reporter activity would show a decrease in luminescence. The cytotoxicity of the compounds against ROR response-Luc reporter gene cell line was quantified by measuring the intracellular ATP content.
1,000 cells in 4 uL/well were dispensed into white wall/solid bottom 1536-well plates using a Multidrop Combi (Thermo Scientific) dispenser. Following incubation at 37 C and 5% CO2 for 5 hr, 23 nL compound or DMSO vehicle were transferred by a pin tool, then the plates were treated with 1 ul doxycycline to induce reporter gene activity. After 16 hr incubation at 37 C and 5% CO2, 5 uL/well of CellTiter-Glo reagent (Promega) was then added to each plate using a Flying Reagent Dispenser and incubated at room temperature for 30 min. The luminescence intensity was quantified on a ViewLux plate reader (PerkinElmer).
In the case of `Cc1ccc(C(=O)O)cc1`, the Potency entry is “inactive”.
Next, `CCC=O`: “inactive”; `Cc1cc(C(=O)O)ccc1[N+](=O)[O-]`: “inactive”.
With `C=CCOC(=O)CCCCCCCC`, the Potency entry was “inactive”.
Next, `Cc1cccc([N+](=O)[O-])c1C(=O)O`: “inactive”; `CCOCC(=O)O`: “inactive”; `C=CCCC`: “inactive”.
With `C=C(C)C(=O)OCC(C)C`, the Potency entry was “inactive”.
Next, `CCCCC(CC)CO` (stereo not given): “inactive”; `CC=C(Cl)Cl`: “inactive”.
The value for `NS(=O)(=O)O` was “inactive”; that for `CC=O` was “inactive”.
For the molecule `COC(=O)CCC(=O)OC`, the Potency entry is “inactive”.
The value for `CN(C)c1cccc(O)c1` was “inactive”; that for `O=[N+]([O-])c1ccc2nc[nH]c2c1` was “inactive”; that for `Nc1cccc(C(F)(F)F)c1` was “inactive”.
The value for `O=C(O[C@@H](C(=O)O)[C@@H](OC(=O)c1ccccc1)C(=O)O)c1ccccc1` was “inactive”.
Turning to `Cc1ccc2oc(=O)ccc2c1`, the Potency result is “inactive”.
`C=C(C)C1CC=C(C)C(OC(C)=O)C1` (stereo not given): the Potency result is “inactive”.
The value for `O=Cc1c(Cl)cccc1Cl` was “inactive”; that for `CC(=O)c1cccc([N+](=O)[O-])c1` was “inactive”; that for `CCCCC(=O)N(C)C` was “inactive”.
Consider `COCCOC(=O)c1ccccc1C(=O)OCCOC`, for which the Potency result was “inactive”.
The value for `O=C(Cl)c1c(Cl)cccc1Cl` was “inactive”.
The value for `Nc1cccc(S(=O)(=O)O)c1` was “inactive”; that for `Nc1cccc(O)c1` was “inactive”.
The value for `CC(C)(C)c1ccc(OCC2CO2)cc1` (stereo not given) was “inactive”; that for `Cc1cc(C)cc(O)c1` was “inactive”.
With `CC(C)c1ccccc1`, the Potency entry is “inactive”.
As for `Nc1cccc(N)c1`, the Potency entry is “inactive”.
Next, `CC(=O)c1ccccc1[N+](=O)[O-]`: “inactive”.
Next, `Cc1cccc(Br)c1`: “inactive”.
Turning to `COC(=O)c1ccccc1`, the Potency result is “inactive”.
The value for `CCCCCCCCC/C=C/CC1CC(=O)OC1=O` (stereo not given) was “inactive”.
The value for `O=C(O)c1cc(Cl)cc(Cl)c1` was “inactive”; that for `CCCC(C)CO` (stereo not given) was “inactive”.
The value for `CNc1ccccc1` was “inactive”.
With `CC(N)CN` (stereo not given), the Potency result was “inactive”.
On to `Nc1ccccc1[N+](=O)[O-]`, for which the Potency result was “inactive”.
As to `Cc1ccc2c(c1[N+](=O)[O-])C(=O)c1ccccc1C2=O`, the Potency result is “inactive”.
